Reference: PubChem BioAssay (NCATS)
Records with an inconclusive call do not appear. For some assays here: Measured potencies and affinities stand elsewhere. Activity calls are given as the source filed them.

Assays:
[1] = Ebola virus entry assay, green fluorescence channel
[2] = Ebola virus entry assay, green channel fluorescence
[3] = Ebola virus entry assay, reporter ratio channel; AC50: Channel type: primary unless noted; outcome: Channel type: primary unless noted
[4] = Ebola virus entry assay, blue channel (ratio component)
[5] = Ebola virus entry assay, blue channel fluorescence
[6] = Ebola virus entry assay, green fluorescence channel; remark: listed apart in the source
[7] = Ebola virus entry assay, ratio channel readout
[8] = Ebola virus entry assay, blue channel fluorescence; remark: listed apart in the source
[9] = Ebola virus entry assay, ratio channel
[10] = Ebola virus entry assay, blue channel fluorescence; remark: listed apart in the source
[11] = Ebola virus entry reporter assay, green channel fluorescence
[12] = Ebola virus entry cell assay, ratio channel
[13] = qHTS profiling of the MIPE4 collection as inhibitors of Plasmodium falciparum (DD2) proliferation (Rep 2) (AID 743346); details: P. falciparum Dd2 in erythrocytes, SYBR Green DNA, 72 h; at 28.5 µM (top of the series) unless noted
Summary of the method: (§1)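 Erythrocytes infected with P. falciparum (0.3% parasitemia, 2.5% hematocrit) incubated with compounds 72 h at 37 C, 5% CO2. Lysis with saponin/Triton buffer containing SYBR Green I, overnight at room temperature in the dark; DNA fluorescence (485/535 nm) normalised to 0.29 uM artemisinin and DMSO.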

[14] = qHTS profiling of the MIPE4 collection as inhibitors of Plasmodium falciparum (HB3) proliferation (AID 743347);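 note: plate controls were DMSO vehicle wells for no effect and artemisinin wells for full effect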; details: P. falciparum HB3 in erythrocytes, SYBR Green DNA, 72 h; at 28.5 µM (top of the series) unless noted
Summary of the method: as §1

[15] = qHTS assay for measurement of the activity of small molecule inhibitors on Zika virus induced Caspase-3 activity in human iPSC derived neural progenitor cells (hNPCs) (AID 1224857; active = well fitted inhibition curve with a large enough effect; note: % of control where 0% means no effect; nearly all actives have a fitted effect of over 65% in size); details: hNPCs ZIKV-induced caspase-3/7, Caspase-Glo luminescence, 6 h; series mostly up to 45.7 µM
Summary of the method: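 Values are percent inhibition of virus-induced caspase-3/7 signal, scaled between uninfected cells and ZIKV-infected cells. Infection used 2 FFU/cell for 6 h after 1 h compound exposure.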

[16] = qHTS assay for measurement of the activity of small molecule inhibitors on Zika virus induced Caspase-3 activity in human astrocytoma cells (AID 1224859; active = well fitted inhibition curve with a large enough effect;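 note: plate controls were ZIKV-infected untreated cells for no effect and uninfected cells for full effect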); details: SNB-19 ZIKV-induced caspase-3/7, luminescence, 6 h; series mostly up to 45.7 µM
Summary of the method: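 Compound added 1 h pre-infection; ZIKV 2 FFU/cell on SNB-19 cells, 6 h, 37 C/5% CO2. Caspase-Glo 3/7 luminescence; values as % inhibition of ZIKV-induced caspase activity.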

[17] = qHTS profiling of the MIPE4 collection as inhibitors of Plasmodium falciparum (DD2) proliferation (AID 743345); details: P. falciparum Dd2 in erythrocytes, SYBR Green DNA, 72 h; at 28.5 µM (top of the series) unless noted
Summary of the method: as §1

[18] = Immunotoxin (HA22) sensitization/mitigation study. Vehicle arm (PBS) (AID 1159510); details: cancer cells viability with PBS vehicle (HA22 study); series mostly up to 46.1 µM; note: potency is the fitted concentration of half-maximal effect
[19] = Immunotoxin (SS1P) sensitization/mitigation study. Vehicle arm (DMEM) (AID 1159513); details: cell viability with vehicle (DMEM); series mostly up to 46.1 µM; note: potency is the fitted concentration of half-maximal effect
Throughout, for efficacy: 0% is about no effect.

CCCCCCCCCCCCCCCCN
inactive: efficacy [1] -37.3% | outcome [2] | outcome [3] | outcome [4]

COc1ccc(-c2cc(=O)c3c(O)cc(O[C@@H]4O[C@H](CO[C@@H]5O[C@@H](C)[C@H](O)[C@@H](O)[C@H]5O)[C@@H](O)[C@H](O)[C@H]4O)cc3o2)cc1O
inactive: efficacy [1] -6.57% | outcome [2] | outcome [3] | outcome [4]

O=c1cc[nH]c(=S)[nH]1
inactive: efficacy [1] 12.4% | outcome [2] | outcome [3] | outcome [4]

O=C(CS(=O)Cc1ccco1)NC/C=C\COc1cc(CN2CCCCC2)ccn1 (stereo not drawn)
inactive: efficacy [1] 29.8% | outcome [2] | outcome [3] | outcome [4]

NC(=O)NC1N=C([O][Al])NC1=O (stereo not drawn)
inactive: efficacy [1] 12.9% | outcome [2] | outcome [3] | outcome [4]

Nc1ncnc2c1ncn2Cc1c(F)cccc1Cl
inactive: efficacy [1] -22.1% | outcome [2] | outcome [3] | outcome [4]

Cc1ccccc1N1CCN(CCc2nnc3n2CCCC3)CC1
inactive: efficacy [1] -13.1% | outcome [2] | outcome [3] | outcome [4]

CC(O)CCCCn1c(=O)c2c(ncn2C)n(C)c1=O (stereo not drawn)
inactive: efficacy [1] 23.8% | outcome [2] | outcome [3] | outcome [4]

C=CCc1ccc(O)c(OC)c1
inactive: efficacy [1] 23.7% | outcome [2] | outcome [3] | outcome [4]

Nc1ccc(S(=O)(=O)Nc2ccc(Cl)nn2)cc1
inactive: efficacy [1] -19.3% | outcome [2] | outcome [3] | outcome [4]

CC(C)(C)NCC(O)COc1cccc2c1C[C@H](O)[C@H](O)C2 (stereo partly drawn)
inactive: efficacy [1] 21.3% | outcome [2] | outcome [3] | outcome [4]

C#C[C@]1(O)CC[C@H]2[C@@H]3CCC4=CC(=O)CC[C@@H]4[C@H]3CC[C@@]21CC
inactive: efficacy [1] 10.4% | outcome [2] | outcome [3] | outcome [4]

Nc1ccc(C(=O)OCC(O)CO)cc1 (stereo not drawn)
inactive: efficacy [1] 18.5% | outcome [2] | outcome [3] | outcome [4]

Cc1cc2cc3c(C)cc(=O)oc3c(C)c2o1
inactive: efficacy [1] -24.3% | outcome [2] | outcome [3] | outcome [4]

C[C@@H]1CN(c2c(F)c(F)c3c(=O)c(C(=O)O)cn(C4CC4)c3c2F)C[C@H](C)N1
inactive: efficacy [1] -15.7% | outcome [2] | outcome [3] | outcome [4]

CCCNC(C)C(=O)Nc1c(C)csc1C(=O)OC (stereo not drawn)
inactive: efficacy [1] 13% | outcome [2] | outcome [3] | outcome [4]

CC(C)COC(=O)c1ccc(N)cc1
inactive: efficacy [1] 8.42% | outcome [2] | outcome [3] | outcome [4]

O=C(O)CCCC[P+](c1ccccc1)(c1ccccc1)c1ccccc1
inactive: efficacy [1] 19.9% | outcome [2] | outcome [3] | outcome [4]

Cn1c(=O)c2[nH]c(Br)nc2n(C)c1=O
inactive: efficacy [1] -24.3% | outcome [2] | outcome [3] | outcome [4]

NC(=O)NS(=O)(=O)c1ccc(Cl)cc1
inactive: efficacy [1] -22.2% | outcome [2] | outcome [3] | outcome [4]

CC(C)(Sc1cc(C(C)(C)C)c(O)c(C(C)(C)C)c1)Sc1cc(C(C)(C)C)c(O)c(C(C)(C)C)c1
inactive: efficacy [1] -17.7% | outcome [2] | outcome [3] | outcome [4]

COP(=O)(OC)OC(c1ccc(Cl)cc1)P(=O)(OC)OC (stereo not drawn)
inactive: efficacy [1] -15.4% | outcome [2] | outcome [3] | outcome [4]

Cc1cc(=O)c2c(O)c3c(O)cc(=O)c4c3c3c(cc(O)c1c23)C(C)(C)C=4O
inactive: efficacy [1] -11.2% | outcome [2] | outcome [3] | outcome [4]

Cc1cc(C)c(NC(=O)CN(CC(=O)O)CC(=O)O)c(C)c1Br
inactive: efficacy [1] 7.04% | outcome [2] | outcome [3] | outcome [4]

COc1cc(/C=C/C(N)=O)cc(OC)c1OC
inactive: efficacy [1] -22.5% | outcome [2] | outcome [3] | outcome [4]

CCC(C)(CN(C)C)OC(=O)c1ccccc1 (stereo not drawn)
inactive: efficacy [1] 37.4% | outcome [2] | outcome [3] | outcome [4]

Oc1ccccc1C=NCc1ccccc1
inactive: efficacy [1] -16.4% | outcome [2] | outcome [3] | outcome [4]

CC1(C)O[C@@H]2C[C@H]3[C@@H]4CCC5=CC(=O)C=C[C@]5(C)[C@@]4(F)[C@@H](O)C[C@]3(C)[C@]2(C(=O)CO)O1
inactive: efficacy [1] 24.4% | outcome [2] | outcome [3] | outcome [4]

Cc1cc(O)cc2c1O[C@](C)(CCC[C@H](C)CCC[C@H](C)CCCC(C)C)CC2
inactive: efficacy [1] -22.5% | outcome [2] | outcome [3] | outcome [4]

CC(=O)OC(C)OC(=O)C(C)c1ccc(-c2ccccc2)c(F)c1 (stereo not drawn)
inactive: efficacy [1] -16.8% | outcome [2] | outcome [3] | outcome [4]

COc1ccc(/C(C)=C/C(=O)O)c(OC)c1
inactive: efficacy [1] -13.7% | outcome [2] | outcome [3] | outcome [4]

O=C(OCc1ccccc1)c1ccccc1
inactive: efficacy [1] -23.2% | outcome [2] | outcome [3] | outcome [4]

COc1cc(O)cc(O)c1
inactive: efficacy [1] 16.6% | outcome [2] | outcome [3] | outcome [4]

CC(C)=CCC[C@@](C)(O)[C@H]1CC=C(C)CC1
inactive: efficacy [1] -15.6% | outcome [2] | outcome [3] | outcome [4]

Cc1ccc(C(=O)C(C)CN2CCCCC2)cc1 (stereo not drawn)
inactive: efficacy [1] -18.5% | outcome [2] | outcome [3] | outcome [4]

CCn1cc(C(=O)O)c(=O)c2cnc(N3CCNCC3)nc21
inactive: efficacy [1] -36.7% | outcome [2] | outcome [3] | outcome [4]

CC1CN(c2cc3c(cc2F)c(=O)c(C(=O)O)cn3-c2ccc(F)cc2F)CCN1 (stereo not drawn)
inactive: efficacy [1] 9.66% | outcome [2] | outcome [3] | outcome [4]

CC(C)[N+](C)(C)CC(O)COc1cccc2ccccc12 (stereo not drawn)
inactive: efficacy [1] -28.5% | outcome [2] | outcome [3] | outcome [4]

O=c1[nH]c(=O)n([C@H]2C[C@H](O)[C@@H](CO)O2)cc1I
inactive: efficacy [1] -7.83% | outcome [2] | outcome [3] | outcome [4]

CC(=O)OCC(=O)[C@H]1CC[C@H]2[C@@H]3CCC4=CC(=O)CC[C@]4(C)[C@H]3CC[C@]12C
inactive: efficacy [1] -27% | outcome [2] | outcome [3] | outcome [4]

CC1(C)O[C@@H]2C[C@H]3[C@@H]4C[C@H](F)C5=CC(=O)C=C[C@]5(C)[C@@]4(F)[C@@H](O)C[C@]3(C)[C@]2(C(=O)CO)O1
inactive: efficacy [1] 10.5% | outcome [2] | outcome [3] | outcome [4]

Cn1cc(S(C)=O)c(=O)c2ccc(F)cc21 (stereo not drawn)
inactive: efficacy [1] -15.1% | outcome [2] | outcome [3] | outcome [4]

CC(=O)O[C@@H]1C(=O)O[C@@H]2[C@H]1OC(=O)[C@@H]2OC(C)=O
inactive: efficacy [1] -16.6% | outcome [2] | outcome [3] | outcome [4]

COc1ccc2c(c1)CCCC2=O
inactive: efficacy [1] 8.41% | outcome [2] | outcome [3] | outcome [4]

CCS(=O)(=O)c1ccc(OC)c(C(=O)OC)c1
inactive: efficacy [1] 18.9% | outcome [2] | outcome [3] | outcome [4]

COC(=O)CCCCC(CCSS/C(CCO)=C(\C)N(C=O)Cc1cnc(C)nc1N)SC(C)=O (stereo not drawn)
inactive: efficacy [1] -13.6% | outcome [2] | outcome [3] | outcome [4]

CC(=O)Nc1c(I)c(NC(C)=O)c(I)c(C(=O)O)c1I
inactive: efficacy [1] -8.35% | outcome [2] | outcome [3] | outcome [4]

CC[C@]12CCCN3CCc4c(n(c5ccccc45)[C@@](O)(C(=O)OC)C1)[C@@H]32
inactive: efficacy [1] -18% | outcome [2] | outcome [3] | outcome [4]

O=C(O)COc1nn(Cc2ccccc2)c2ccccc12
inactive: efficacy [1] -8.45% | outcome [2] | outcome [3] | outcome [4]

NCC[C@H](O)C(=O)N[C@@H]1C[C@H](N)[C@@H](O[C@H]2O[C@H](CN)[C@@H](O)[C@H](O)[C@@H]2O)[C@H](O)[C@@H]1O[C@H]1O[C@H](CO)[C@@H](O)[C@H](N)[C@@H]1O
inactive: outcome [5] | outcome [6] | outcome [7] | outcome [8] | outcome [9] | outcome [2] | outcome [10] | outcome [3] | outcome [4] | outcome [11] | outcome [12]

Cn1c(=O)c2[nH]cnc2n(C)c1=O
inactive: efficacy [1] -18.7% | outcome [2] | outcome [3] | outcome [4]
96.9%: growth, % of control [14]
114%: parasite growth, % of control (lower = inhibition) [13]

O=C1c2ccccc2C(=O)c2ccccc21
inactive: efficacy [1] 11.2% | outcome [2] | outcome [3] | outcome [4] | outcome [15] | outcome [16]

COc1cccc2c1C(=O)c1c(O)c3c(c(O)c1C2=O)C[C@@](O)(C(=O)CO)C[C@@H]3O[C@H]1C[C@H](N)[C@@H](O)[C@H](C)O1
active: AC50 [5] 7.94 µM
inactive: outcome [6] | outcome [7]

O=[N+]([O-])O[C@H]1CO[C@H]2[C@@H]1OC[C@H]2O[N+](=O)[O-]
inactive: efficacy [1] -25.2% | outcome [2] | outcome [3] | outcome [4] | outcome [15] | outcome [16]

CC(C)OC(=O)OCOP(=O)(CO[C@H](C)Cn1cnc2c(N)ncnc21)OCOC(=O)OC(C)C
345%: growth, % of control [14]
inactive: efficacy [1] -18.7% | outcome [2] | outcome [3] | outcome [4]
74.1%: parasite growth, % of control (lower = inhibition) [13]
79.8%: parasite growth remaining, % of DMSO control (lower = more inhibition) [17]

CNC(=O)c1ccccc1Sc1ccc2c(/C=C/c3ccccn3)n[nH]c2c1
active: Potency [18] 6.62 µM | Potency [19] 1.05 µM
inactive: efficacy [1] 28.2% | outcome [2]

CCN(CC)CCOC(=O)c1ccc(N)cc1
inactive: efficacy [1] -27.3% | outcome [3] | outcome [4]

O=c1[nH]oc2c1CCNC2
inactive: efficacy [1] 22.4% | outcome [2] | outcome [3] | outcome [4] | outcome [15] | outcome [16]
